From PubChem BioAssay AID504577 (NMMLSC, 2011)
The whole screen tested about 350,000 compounds, of which about 1,300 (0.37%) were called active. This is one part of a sample in which actives are shown more often than they occur. Values without a mark were called inactive. Cut-off read from the data, not from the text of the source: active = response mostly above about 7.3% (no sharp cut-off); inactive = mostly below about 5.4%.

Assay: regulators of yeast V-ATPase proton pumping, primary screen, pHLuorin cytosolic pH fluorescence (AID 504577); note: actives read high
Conditions: S. cerevisiae, at 10 µM, stronger effect = higher value

Compound	response
O=C(O/N=C(/c1ccccc1)c1ccncc1)c1ccccc1[N+](=O)[O-]	11.6% (active)
O=C1CC(c2ccccc2)C(=O)N1c1cccc(O)c1 (stereo not drawn)	-0.89%
COc1ccc(Cc2nnc(NC(=O)c3cc(OC)c(OC)c(OC)c3)s2)cc1OC	-0.03%
O=C(C1=C[C@H](c2coc3ccccc3c2=O)C[C@H](OCc2ccc(CO)cc2)O1)N1CCN(Cc2ccccc2)CC1	2.61%
CC(=O)C(CC(=O)N1CCCC1)C(=O)Nc1ccc(Cl)cc1 (stereo not drawn)	1.4%
COC(=O)c1cc(S(=O)(=O)N2CCN(c3cc(C)ccc3C)CC2)c[nH]1	-1.19%
O=C1NC(c2ccc(-c3ccccc3[N+](=O)[O-])o2)C(C(=O)c2ccc(Cl)cc2)C(O)(C(F)(F)F)N1 (stereo not drawn)	-0.4%
CC(=O)NNC(=O)c1csc(Cc2c(Cl)sc3ccc(Cl)cc23)n1	-1.89%
COCCN(Cc1ccccc1)C(=O)Cc1ccc(S(=O)(=O)N2CCOCC2)s1	0.76%
COc1ccc(CCN2C(=O)N(c3ccc(OC)cc3)C(=O)C2CC(=O)Nc2ccc(OC)cc2)cc1 (stereo not drawn)	9.93% (active)
COc1ccc(C(=O)N2CCCCC2C(=O)Nc2ccc(-n3nc(C)cc3C)cc2)o1 (stereo not drawn)	-0.42%
COc1ccc(Cl)cc1N(CC(=O)N1CCCCC1)S(C)(=O)=O	0.69%
O=C1OCC2=C1C(c1ccccc1)CC(=O)N2c1cccc(F)c1 (stereo not drawn)	18.5% (active)
CCc1ccc(Oc2coc3cc(O)ccc3c2=O)cc1	-1.86%
NC(CSC1(c2ccccc2)c2ccccc2-c2ccccc21)C(=O)O (stereo not drawn)	-2.21%
CCOc1ccc(C(=O)CCC(=O)NC2=NCCS2)cc1	13.1% (active)
CN(CC(=O)NCC(c1ccccc1)N1CCCC1)S(=O)(=O)c1ccc(Cl)cc1 (stereo not drawn)	-3.93%
COc1ccccc1CNC(=O)COC(=O)c1sc(C)nc1C	9.53% (active)
CCN(Cc1ccccc1)C(=O)Cc1ccc(OC)c(S(=O)(=O)N2CCOCC2)c1	-1.28%
CN(CC(=O)N1CCN(c2ccccc2)CC1)S(=O)(=O)c1cccs1	-1.07%
CC1CCCCN1S(=O)(=O)c1ccc(S(=O)(=O)N(CC(=O)Nc2ccccc2)Cc2cccs2)cc1 (stereo not drawn)	2.49%
CCN(CCNC(=O)C1=C(C)C(=O)OC12CCC(C)CC2)c1ccccc1 (stereo not drawn)	0.79%
CC1(C)C/C(=C(/C#N)C(N)=O)CCO1	-3.69%
Cc1c(Cl)cccc1NC(=O)[C@@]1(CC(=O)O)CC(/C=C/c2ccccc2)=NO1	-1.98%

Compound	response
N/C(=N\OC(=O)c1ccc([N+](=O)[O-])cc1)c1ccccn1	-2.74%
Cc1occc1C(=O)Nc1nnc(C2CCCCC2)s1	10% (active)
CCCCN=C1N/C(=C\c2ccco2)C(=O)N1c1ccccc1	2.17%
C[C@@H](O)c1nc2ccccc2n1N	0.82%
CCOC(=O)CNC(=O)CSc1nnc(COc2ccc(Cl)cc2)n1CC	17.5% (active)
Cc1c(C)c(C)c(S(=O)(=O)N2CCC3(CC2)OCCO3)c(C)c1C	-4.64%
COc1ccc(C(=O)NC2CC2)cc1OC1CCN(Cc2ccc(SC)cc2)CC1	-0.55%
CC1=C/C(=N\OS(=O)(=O)c2ccccc2)C=CC1=O	32.8% (active)
O=C(CCCN1C(=O)c2ccccc2C1=O)Oc1ccc(Cl)cc1	8.16%
Cc1scc(C(=O)NNC(=S)NCc2ccccc2)c1C	1.7%
COc1cccc(C(=O)Oc2cc(C)[nH]c(=O)c2[N+](=O)[O-])c1	0.78%
Cc1ccc(NC(=O)CSc2sc3c(O)cc(=O)[nH]c3c2C#N)cc1C	2.04%
CN(CCC1CCOCC1)C(=O)CC1C(=O)NCCN1Cc1cccc(F)c1 (stereo not drawn)	-2.22%
O=C(NCC1CCCCC1)c1cc(S(=O)(=O)N2CCCCC2)ccc1N1CCOCC1	11.1% (active)
Cc1ccc2nc(-c3ccncc3)cc(C(=O)Nc3ccc(OC(F)F)cc3)c2c1	11.1% (active)
O=C(OCCOc1ccccc1Cl)c1cc(S(=O)(=O)N2CCCCC2)ccc1N1CCOCC1	-0.35%
Fc1cccc(CSc2nnc3ccc(-c4ccncc4)nn23)c1	30.5% (active)
CC(=O)N1CCC(N(C(=O)Nc2ccc(Cl)cc2)C(C)C)CC1	12.3% (active)
COc1ccc(CN2CCCC(C(=O)c3ccc(Cl)cc3)C2)cc1Cn1cncn1 (stereo not drawn)	-2.81%
CN(C)S(=O)(=O)c1ccc(N2CCCC2=O)c([N+](=O)[O-])c1	-0.02%
CC(=O)c1cccc(NC(=O)C2CCN(C(=O)c3ccccc3Cl)CC2)c1	-3.34%
C=CC[C@H](CC(=O)NCCO)C(=O)N[C@@H](COC(=O)[C@@H](CC=C)Cc1ccc(F)cc1)Cc1c[nH]c2ccccc12	7.71%
COCCNc1cc(NCCOC)c([N+](=O)[O-])cc1[N+](=O)[O-]	2.79%
C/C(=C/c1ccccc1)C(=O)N1CCN(c2ccccc2)CC1	1.8%

Compound	response
CC(C)(C)c1cnnn1-c1ccc([N+](=O)[O-])cc1	1.62%
COc1ccc(N2CCN(C(=O)CNC(=O)c3ccc(Br)o3)CC2)cc1	4.07%
O=C(CCn1nnnc1CN1CCOCC1)N1CCC(c2ccccc2Cl)C1 (stereo not drawn)	3.42%
CCN(CC)CCN(C(=O)c1cccc([N+](=O)[O-])c1)c1nc2ccc(OC)cc2s1	-1.21%
CCC(C)[C@H](NC(=O)N1CCn2c1nc1ccccc12)C(=O)NCc1ccc(OC)cc1 (stereo partly drawn)	4.62%
COc1cc(C2c3cc4c(cc3C(O)C3COC(=O)C23)OCO4)cc(OC)c1OC (stereo not drawn)	1.36%
CCCc1nc(SCC(=O)N2CCCC2)c2c(=O)n(C)c(=O)n(C)c2n1	3.73%
Cc1cc(OC(=O)c2ccccc2)c([N+](=O)[O-])c(=O)[nH]1	11.5% (active)
O=C(COC(=O)CCCNC(=O)c1ccc(Cl)cc1)Nc1cc(Cl)ccc1Cl	-2.06%
CN(c1ccccn1)c1ncnc2[nH]ncc12	15.2% (active)
COc1cc(=O)[nH]c(=O)n1C(=O)Cc1ccccc1	-1.96%
Cc1ccccc1CS(=O)(=O)CC1(O)CCN(C(=O)c2cccc(C(F)(F)F)c2)CC1	-0.64%
COc1ccc(C(CNC(=O)c2ccc(OCc3cscn3)cc2)N2CCCC2)cc1 (stereo not drawn)	2.42%
O=C(OCCN1C(=O)c2ccccc2C1=O)Oc1ccccc1	-2.47%
O=C(c1ccc(=O)oc1)N1CCC(C(O)(c2ccccc2)c2ccccc2)CC1	2.64%
Cc1cc(C#N)c(SCC(N)=O)nc1-c1ccc(F)cc1	1.45%
CCCOc1ccc(C2=CSC3=NCCN23)cc1Cl	-2.58%
N#CC(C(N)=O)=C1CCC2(CC1)OCCCCO2	18.9% (active)
O=C(c1ccc(Cn2cc([N+](=O)[O-])cn2)o1)N1CCCC1	-2.73%
O=C(Nc1ccncc1)c1cc(-c2ccccn2)nc2ccc(Br)cc12	0.9%
CCOC(=O)C(C)n1cnc2c(nnn2-c2cccc(OC)c2)c1=O (stereo not drawn)	1.26%
O=C1CC(c2ccccc2)C(=O)N2C(=O)CC(c3ccccc3)C(=O)N12 (stereo not drawn)	-1.7%
CC(C)(C)C(=O)COC(=O)c1cc(S(=O)(=O)N2CCCCC2)ccc1N1CCOCC1	5.71%
CCSC1=NCCN1C(=O)c1ccc(S(=O)(=O)N(CC)CC)cc1	2.02%

Compound	response
CCOC(=O)N1CCN(C(=O)c2n[nH]c(=O)c3ccccc23)CC1	-1.18%
Cc1csc(NC(=O)c2ccc(-c3ccc(Cl)cc3Cl)o2)n1	-2.59%
COc1ccc(N2CCN(C(=O)/C(C#N)=C/c3ccccc3)CC2)cc1	24.1% (active)
Cc1cc(C(=O)NC2CCN(Cc3ccccc3)CC2)n[nH]1	4.4%
COc1ccc(CCc2nc(-c3cccs3)no2)cc1	1.75%
Cc1ccc(S(=O)(=O)/N=C(/Nc2ccc3[nH]c(=O)[nH]c3c2)c2ccccc2)cc1	-2.11%
CCCC[C@@H]1CN=C(N)N1CCCC	-0.58%
CN(C)CCN=c1cc(-c2ccccc2)oc2ccc(Cl)cc12	1.09%
Cc1nc2ccccc2c(=O)n1-c1ccc(NS(=O)(=O)c2ccc(F)cc2F)cc1	15.7% (active)
O=C(COc1ncnc2c(Cl)cc(Cl)cc12)N1CCN(S(=O)(=O)c2ccccc2)CC1	2.02%
Cc1ccnc(SCC(=O)Nc2cccc(S(=O)(=O)N3CCOCC3)c2)n1	12.9% (active)
CCCC[C@@H]1CN=C(N)N1CCc1cc(C(F)(F)F)cc(C(F)(F)F)c1	14.3% (active)
CCN(CC)CC(=O)Nc1nn(-c2ccccc2)nc1C(N)=O	6.52%
Cc1cc(=O)[nH]c(Nc2cccc(Br)c2)n1	-2.7%
COC(=O)c1ccccc1NC(=O)C1CCN(C(=O)N2CCOc3ccccc32)CC1	4.95%
Cc1ccc2c(cnn2C(=O)CCC(=O)NC2CCCC2)c1	16.8% (active)
CC(C)c1ccc(OCC(O)CN2CCN(c3ccccn3)CC2)cc1 (stereo not drawn)	1.79%
CC(=O)C1=C(C)NC(=O)NC1c1cc(Br)ccc1OCC#N (stereo not drawn)	1.72%
Cc1cc(OC(=O)c2ccc(OC(C)C)cc2)c([N+](=O)[O-])c(=O)[nH]1	0.32%
O=C(CSc1nnc2ccc(-c3ccncc3)nn12)N1CCCCC1	2.79%
CCCn1c(C(C)Nc2nc(-c3ccc(C)cc3)cs2)nc2cc(Cl)c(N3CCCCC3)cc21 (stereo not drawn)	-1.24%
